Experimental data: PubChem BioAssay AID411 (National Center for Advancing Translational Sciences (NCATS), 2006)
About 1,600 (2.2%) of roughly 72,000 compounds were called active. Calls come from the whole dose curve; as a rule, active = well fitted inhibition curve with a large enough effect; inconclusive = small, poorly fitted or top-dose-only effect; inactive = flat fitted curve, though single readings scatter. The sample as a whole holds a higher share of actives than the screen did.

Biological target: Luciferin 4-monooxygenase (Photinus pyralis) (UniProt P08659)
Sequence (P08659 whole entry, looked up): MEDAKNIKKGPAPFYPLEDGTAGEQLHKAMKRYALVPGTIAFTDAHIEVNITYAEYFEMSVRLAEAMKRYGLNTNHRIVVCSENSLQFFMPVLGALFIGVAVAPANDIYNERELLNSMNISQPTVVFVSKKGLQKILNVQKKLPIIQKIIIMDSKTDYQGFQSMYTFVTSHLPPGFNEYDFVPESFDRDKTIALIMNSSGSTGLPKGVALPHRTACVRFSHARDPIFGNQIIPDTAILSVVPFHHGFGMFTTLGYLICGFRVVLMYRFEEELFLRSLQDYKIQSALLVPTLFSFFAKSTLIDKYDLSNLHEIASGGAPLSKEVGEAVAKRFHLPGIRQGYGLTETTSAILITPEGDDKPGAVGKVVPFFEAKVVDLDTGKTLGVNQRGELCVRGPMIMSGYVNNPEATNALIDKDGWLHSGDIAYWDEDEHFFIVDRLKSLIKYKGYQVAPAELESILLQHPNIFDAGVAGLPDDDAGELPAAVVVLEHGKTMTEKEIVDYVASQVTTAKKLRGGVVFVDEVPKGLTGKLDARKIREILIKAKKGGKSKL
Experiment: qHTS Assay for Inhibitors of Firefly Luciferase; note: nearly all actives have a fitted effect of over 40% in size
Conditions: purified firefly luciferase, luminescence, 8 min; series mostly up to 57.1 µM; activity change, negative = inhibition: at the top concentration
Method: To aid in the interpretation of high-throughput screening (HTS) results derived from luciferase-based assays, we used quantitative HTS, an approach that defines the concentration-response behavior of each library sample, to profile the ATP-dependent luciferase from Photinus pyralis against more than 72 000 samples. Luciferase (PKLight, Cambrex Corporation) was assayed for its ability to generate light using ATP and luciferin as substrates. The ATP concentration in the assay (10 uM) was within the linear range of enzyme activity for the assay conditions used. See following reference for further details: [1] Auld DS, Southall NT, Jadhav A, Johnson RL, Diller DJ, Simeonov A, Austin CP, Inglese J. Characterization of chemical libraries for luciferase inhibitory activity. J Med Chem. 2008 Apr 24;51(8):2372-86. Auld DS, Zhang YQ, Southall NT, Rai G, Landsman M, Maclure J, Langevin D, Thomas CJ, Austin CP, Inglese J. A Basis for Reduced Chemical Library Inhibition of Firefly Luciferase Obtained from Directed Evolution. J. Med. Chem., 2009, 52 (5), pp 1450#1458 [3] Auld DS, Thorne N, Nguyen DT, Inglese J. A specific mechanism for nonspecific activation in reporter-gene assays. ACS Chem Biol. 2008 Aug 15;3(8):463-70. Auld DS, Thorne N, Maguire WF, Inglese J. Mechanism of PTC124 activity in cell-based luciferase assays of nonsense codon suppression. Proc Natl Acad Sci U S A. 2009 Mar 3;106(9):3585-90. Inglese J, Auld DS, Jadhav A, Johnson RL, Simeonov A, Yasgar A, Zheng W, Austin CP. Quantitative high-throughput screening: a titration-based approach that efficiently identifies biological activities in large chemical libraries. Proc Natl Acad Sci U S A. 2006 Aug 1;103(31):11473-8.
Four uL of substrate mix (final concentration, 50 mM imidazole pH 7.2, 50 mM KCl, 7 mM MgCl2, 10 uM ATP, 0.01% Tween 20, 0.05% BSA) was dispensed into white 1536 well plates. Twenty-three nL of compound was delivered by a pin tool and 2 uL of luciferase detector mix (PKLight, Cambrex) was added. Following 8-minute incubation at ambient temperature, luminescence was measured by a ViewLux (Perkin Elmer) at 5 seconds exposure/plate.
% is set by controls: 0 for no effect and ±100 for the full control effect; potency is the fitted concentration of half-maximal effect.

Row | Compound | Potency | activity change, negative = inhibition
1 | CC(C)(c1ccc(OC[C@@H]2CO2)cc1)c1ccc(OC[C@H]2CO2)cc1 | – | 2.01% (inactive)
2 | c1ccc(CN2CC[C@@]3(CCCNC3)C2)cc1 | – | 0.194% [at 11.4 µM] (inactive)
3 | COc1ccc(NC(=O)Nc2cccc3cccnc23)cc1 | 5.01 µM (active) | –
4 | CC[C@]1(O)C(=O)OCc2c1cc1n(c2=O)Cc2cc3ccccc3nc2-1 | – | 1.26% [at 11.4 µM] (inactive)
5 | Cc1cccc([C@H](C)c2cnc[nH]2)c1C | – | -0.831% (inactive)
